# Results published in PubChem BioAssay AID602313 (National Center for Advancing Translational Sciences (NCATS), 2012).
# The campaign covered roughly 390,000 compounds. About 760 (0.19%) were called active. Not shown: some 3% with an inconclusive outcome. For the sample, actives were picked, then their nearest neighbours and some compounds at random. Values without a mark were called inactive. Calls come from the whole dose curve; as a rule, active = well fitted inhibition curve with a large enough effect; inconclusive = small, poorly fitted or top-dose-only effect; inactive = flat fitted curve, though single readings scatter.
# Test: qHTS for Inhibitors of Vif-A3F Interactions: qHTS; note: nearly all actives have a fitted effect of over 65% in size; for activity, negative = active: % of control where 0% means no effect
# Conditions: HeLa A3F-eYFP + Vif (tagged APOBEC3F with the HIV-1 protein that degrades it), YFP fluorescence increase; series mostly up to 46.1 µM; activity, negative = active: at the top concentration
# Description: The recent discovery and characterization of host restriction factors, which provide a potent defense to invading retroviruses, has provided new targets for antiviral drug development. APOBEC3G (A3G) and APOBEC3F (A3F) are potent cytidine deaminases that block HIV-1 replication; HIV-1 expresses the Vif protein, which counteracts A3G and A3F by binding to them and inducing their proteasomal degradation. The Vif-A3G and Vif-A3F interactions provide two potential targets for development of small molecules which can interfere with the ability of Vif to degrade A3G or A3F. […] To identify inhibitors that can interfere with Vif mediated degradation of A3G and A3F, we have developed Hela cell lines that stably express A3G or A3F tagged with eYFP at the C-terminal end (A3G-eYFP or A3F-eYFP, respectively) and Vif. In the absence of an inhibitor, Vif induces degradation of A3G-eYFP and A3F-eYFP, and the cells are not fluorescent. In the presence of an inhibitor, it is expected that Vif will be unable to degrade A3G-eYFP and/or A3F-eYFP, resulting in an increase in yellow fluorescence. In this assays Vif A3F was screened against the Molecular Library Small Molecule Repository (MLSMR). NIH Chemical Genomics Center [NCGC] NIH Molecular Libraries Probe Centers Network [MLPCN] MLPCN Grant: MH093245 Assay Submitter (PI): Vinay Pathak, National Cancer Institute
# 5 uL of 700 cells/well of A3F-YFP cells are dispensed into black, clear bottom plates. The plates are incubated overnight at 37 deg C. 23 nL of compounds are added by pintool. The plates are incubated overnight at 37 deg C and then read on the TTP Acumen (Ex 488/ Em 500-530).
# Potency is the fitted concentration of half-maximal effect.
SMILES,Potency,"activity, negative = active"
Cn1cc(/C=C/c2nc3ccccc3c(=O)n2-c2ccccc2)c2ccccc21,–,-2.89%
CC(C)(C)c1ccc(OC(=O)N2CCCCC2)cc1,–,-16.2%
CNP1(NC)=Nc2nn(-c3ccccc3)c(N)c2C(c2ccccc2)=N1,–,10.7%
CC/C(=N\NC(=O)c1ccccc1O)c1c(O)n(Cc2ccccc2)c(=O)[nH]c1=O,11.2 µM (active),–
O=c1c2ccccc2nc(/C=C/c2ccc(F)cc2)n1-c1ccccc1O,22.4 µM (active),–
CCC(=NCc1ccco1)c1c(O)n(Cc2ccccc2)c(=O)[nH]c1=O,–,-1.46%
O=c1c2ccccc2[nH]c(=S)n1-c1cccc(Cl)c1,–,-2.68%
CC1=CC(=Cc2sc3ccccc3[n+]2C)C=C(C)O1,5.01 µM (active),–
COC(=O)C1=C(c2ccc(Cl)c(C(F)(F)F)c2)C[C@@H]2CC[C@H]1N2C(=O)NC(C)C,–,-0.754%
CC(=CCOc1ccc2ccc(=O)oc2c1)C1=CC(=O)C(C)(C)O1,–,-1.31%
CCOc1ccc(CNC(=O)c2cccc(Nc3nc4ccccc4n4nnnc34)c2)cc1OC,12.6 µM (active),–
COC(=O)C1=C(c2cc3ccccc3s2)C[C@@H]2CC[C@H]1N2C(=O)NCc1cccc2ccccc12,–,6.94%
O=c1c2ccccc2nc(/C=C/c2ccco2)n1-c1ccccc1O,–,0.199%
CCC(C)(O)C(=O)OC1C(=O)OC2CC3C(C)=CC(=O)C(O)C3(C)C3C4(O)OCC23C1C(C)C4O (stereo not given),–,4.47%
CCCn1c(C(=O)c2ccccc2OC)nc2ccccc21,–,3.65%
O=C(N/N=C/c1c(O)n(Cc2ccccc2)c(=O)[nH]c1=O)c1ccccc1,–,-1.19%
COc1cc(Cn2c(N)c(C(=O)NCc3ccco3)c3nc4ccccc4nc32)cc(OC)c1OC,–,-27.3%
C=C(C)C1(CCCC)C(=O)NC(=S)NC1=O,–,-4.34%
Cc1ccc2c(c1)=C/C(=C\c1c(O)[nH]c(=O)[nH]c1=O)C(=O)N=2,–,-6.73%
COC(=O)C1=C(c2cc3ccccc3o2)C[C@@H]2CC[C@H]1N2C(=O)NC1CCCCC1,–,-0.572%
